TWEAK Fn14 block = TWEAK-Fn14 signaling inhibition | inhibition, % at 10 µM | AID 1159606 | hit rate 2% among 360,000 | TWEAK-stimulated Fn14 reporter cells, luciferase luminescence, 8 h; in the data active = inhibition above about 50%
HIF-2a inh = HIF-2a inhibition; inhibition, % at 18.8 µM; 786-0 RCC cells HIF-2a reporter, luciferase luminescence, overnight; hit rate 0.72% among 360,000; AID 624352;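 active = inhibition of the luminescence signal of 40% or more relative to plate controls, in a single-dose primary screen at 18.75 µM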
EBV LMP1 NFkB = reduces LMP1-driven NF-kappaB luciferase signal | inhibition, % at 12.5 µM | LMP1-induced NF-kappaB luciferase reporter cells, luminescence | hit rate 0.69% among 350,000 | AID 504558; in the data active = inhibition above about 41%;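 note: 0% = neutral control wells and 100% = reference inhibitor control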
TRPM1 prom inh = MITF TRPM1 promoter inhibition in SK-MEL-5 cells. hit rate 0.83% among 330,000. inhibition, % at 12.5 µM. SK-MEL-5 TRPM1 promoter luciferase, 24 h. AID 488899;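 active = mean inhibition across replicates of 60% or more, whatever share of single replicates reaches that level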
Peg3 prom inh = reduces Peg3 promoter-driven luciferase expression in HeLa | HeLa PEG-Prom luciferase reporter, luminescence, overnight | inhibition, % at 20 µM | hit rate 1.7% among 360,000;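 active = inhibition of at least 50% at 20 µM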
TROY NFkB inh = TROY signaling inhibition. Q293 LMP1-TROYcd NF-kB luciferase reporter, 4 h. AID 1347056. hit rate 0.98% among 360,000. inhibition, % at 10 µM;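 active = compounds whose plate-normalised and pattern-corrected inhibition of the luciferase reporter signal at the single screening dose is 50% or more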
* hit, by the source's call; ? = inconclusive; . = no result given. Rows were chosen to be rich in hits. Some 4% of all compounds tested hit in one or more screens of this group.

SMILES	TWEAK Fn14 block	HIF-2a inh	EBV LMP1 NFkB	TRPM1 prom inh	Peg3 prom inh	TROY NFkB inh
COc1ccc([N+](=O)[O-])cc1NCc1c(F)cccc1F	58.8*	7.8	-2.0	.	7.6	3.9
Cn1c(=O)c(=O)n(C)c2cc(S(=O)(=O)Nc3ccc4c(c3)OCCO4)ccc21	-2.1	12.3	24.5	27.7	6.0	-0.1
CCOc1ccccc1C(=O)N[C@H](C(=O)OCc1cc([N+](=O)[O-])cc2c1OCOC2)C(C)C	21.1	17.1	49.4*	8.9	31.8	-2.3
Cc1ccc(-c2nc3ccccc3[nH]2)cc1NC(=O)c1sc2cc(Cl)ccc2c1Cl	-57.4	-76.1	4.9	-12.3	82.8*	-13.2
Cc1cccc(CSc2nc(N)c(C#N)c(-c3cccs3)c2C#N)c1	30.6	24.6	12.6	7.9	63.0*	31.7
COc1ccc(/C=C/C(=O)Nc2sc3c(c2C(=O)NCc2cccnc2)CCCC3)cc1	52.6*	-26.6	10.5	-1.5	3.2	5.6
CC1CCCCN1C(=O)CSc1nnc(-c2cccnc2)o1 (stereo not drawn)	10.5	-10.5	-5.0	-10.6	-5.6	-28.9
CC(C)(C)S(=O)(=O)N1Cc2ccc(CO)cc2[C@H]1CCO	26.9	5.5	1.5	0.7	-5.0	-3.5
Cc1cc(C(=O)Cn2nc(C(=O)O)c3ccccc3c2=O)c(C)n1-c1ccccc1	35.5	-99.9	9.4	-19.6	-111.5	70.2*
CCC(CC)c1nnc(NC(=O)Cc2ccccc2[N+](=O)[O-])s1	-15.6	-6.0	1.6	-9.5	3.0	-8.4
COc1ccccc1C(=O)Oc1cc(N)n(S(=O)(=O)c2ccc(C)cc2)n1	-1.1	18.0	-1.0	14.6	34.0	26.1
COc1ccc(NC(=O)c2cc3c(Cl)nc4ccccc4c3s2)cc1OC	-37.3	-0.6	33.2	0.5	23.4	-2.4
Nc1nc(Nc2cccc(F)c2)nc(NCc2ccco2)c1[N+](=O)[O-]	20.5	-74.9	-46.3	-19.0	37.5	5.2
COc1ccc(CCNC(=O)CN2C(=O)NC(Cc3c[nH]c4ccccc34)C2=O)cc1 (stereo not drawn)	2.6	13.9	-7.2	-6.7	10.5	15.0
CN1CCC(N2CCN(C3CN(Cc4cn(Cc5cccc(C(F)(F)F)c5)nn4)S(=O)(=O)C3)CC2)CC1 (stereo not drawn)	13.2	15.7	.	.	.	-28.8
Oc1ccc(/C=N/Nc2ccnc3cc(Cl)ccc23)c(O)c1	-34.3	-226.8	-2.3	1.8	27.8	-5.5
c1ccc(Nc2nc(-c3ccncc3)nc3ccccc23)cc1	-23.3	19.0	7.4	-5.8	-10.6	3.1
NC(N)=N/N=C/c1ccc(OCc2ccccc2)cc1	1.6	-115.3	-20.5	-1.5	54.1*	-34.8
CCc1nc2ccc(C(=O)NCCc3c[nH]c4ccccc34)cn2c1N(C)CCCc1ccccc1	33.5	15.5	.	.	60.9*	4.5
CC(Oc1ccccc1)C(=O)NC1=NCCS1 (stereo not drawn)	-0.2	-178.0	-4.3	-43.9	-197.7	-26.5
CCOC(=O)N1CCN(Cc2c(F)cccc2F)CC1	71.2*	12.2	5.1	-10.5	-3.0	.
O=C(CCCN1C(=O)/C(=C/c2cccs2)SC1=S)Nc1ccccc1O	-17.2	4.4	8.2	9.4	13.5	6.8
Cc1cc2nc(-c3ccc(SCc4ccc(C#N)cc4)nc3)[nH]c2cc1C	58.1*	-95.5	-3.4	-1.7	-57.7	47.1
Cc1c(NC(=O)c2cc(-c3cccs3)nc3ccccc23)c(=O)n(-c2ccccc2)n1C	33.8	9.4	?	11.4	53.6*	11.5
COCC(=O)Nc1ccc2c(c1)[C@@H]1C[C@H](CC(=O)OC)O[C@@H](CO)[C@@H]1O2	23.7	-3.8	3.4	.	9.7	-5.7
COC(=O)[C@@H](Cc1ccccc1)NC(=O)Cn1cc(C)c(=O)[nH]c1=O	-4.1	4.6	7.2	-6.6	5.7	-5.7
Oc1ccc(N=C/C=C/c2cccc(Br)c2)cc1-c1nc2ccccc2s1	0.4	-128.6	-31.7	8.9	67.3*	-44.9
O=C1Nc2c(Br)cc(Br)c3cccc1c23	-14.7	2.0	8.9	-8.4	73.6*	-8.5
COc1ccc(C(=O)Nn2c(C)nc3ccccc3c2=O)cc1OC	-7.8	13.9	7.1	8.6	2.7	59.2*
O=C(Nc1nc(-c2cccs2)cs1)c1ccc(S(=O)(=O)N2CCCC2)cc1	92.6*	-31.9	18.8	37.1	20.9	65.6*
